Here are results for 28 compounds from PubChem BioAssay (EPA / NIEHS).

Results filed as inconclusive are left out. Activity calls are given as the source filed them. The calls were made as follows: active = hit-call score of the fitted dose curve at least 0.9, where 1 is the maximum; inconclusive = response in the unintended direction; inactive = score below 0.9.

In one assay the test system is Thyroperoxidase (TPO), gene 54314. In words: CCTE_Simmons_AUR_rTPO: CCTE's Amplex UltraRed Assay for Thyroperoxidase (TPO) Inhibition, Simmons Lab (AID 2283662).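 Also: potency for loss of signal meaning inhibition of peroxidase activity.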 The essentials:
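Rat thyroid microsomes (5 ug protein) with 25 uM Amplex UltraRed and 300 uM H2O2 in 200 mM phosphate buffer, 30 min at 37C in dark; fluorescence 544/590 nm. Eight concentrations, 5 nM–87.5 uM final, 0.5% DMSO, triplicate biological replicates.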
Take `CC(C)=CCC/C(C)=C\CO`: the half-maximal activity concentration (AC50) is 8.64 µM (active).

In the case of `Cn1cnc([N+](=O)[O-])c1Sc1ncnc2nc[nH]c12`, the AC50 was 30.4 µM (active).

Consider `CCOC(=O)c1ccc(C2CCC(NC[C@H](O)COc3ccc(O)c(NS(C)(=O)=O)c3)CC2)cc1` (some centres not stated), for which the half-maximal activity concentration (AC50) was 1.12 µM (active).

For the compound `CC(C)(O)c1coc(S(=O)(=O)NC(=O)Nc2c3c(cc4c2CCC4)CCC3)c1`, the AC50 was 7.6 µM (active).

Regarding `Nc1nc2ncc(CNc3ccc(C(=O)N[C@@H](CCC(=O)O)C(=O)O)cc3)nc2c(=O)[nH]1`, the AC50 was 20.5 µM (active).

System in another assay: not listed separately
As to the kind of experiment: CCTE_Simmons_CellTiterGLO_HEK293T: Viability Assessment in CCTE's Assays for Thyroperoxidase (TPO) Inhibition, Simmons Lab (AID 2283665).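 As to AC50: cells exposed to compound for 24 h before readout; actives reduce ATP signal below DMSO vehicle meaning cytotoxicity.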 In short, it runs like this: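 Cytotoxicity counter-screen: human HEK293T cells in low-serum (1% FBS) medium receive test chemical, 5 nM to 87.5 uM final, for 24 h; ATP is quantified by luciferase luminescence.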
On to `CC(C)=CCC/C(C)=C\CO`, for which the result was inactive.

Consider `Cn1cnc([N+](=O)[O-])c1Sc1ncnc2nc[nH]c12`, for which the AC50 was 1.09 µM (active).

For `CCOC(=O)c1ccc(C2CCC(NC[C@H](O)COc3ccc(O)c(NS(C)(=O)=O)c3)CC2)cc1` (some centres not stated), the AC50 was 18.3 µM (active).

`CC(C)(O)c1coc(S(=O)(=O)NC(=O)Nc2c3c(cc4c2CCC4)CCC3)c1`: the AC50 was 22.4 µM (active).

Turning to `Nc1nc2ncc(CNc3ccc(C(=O)N[C@@H](CCC(=O)O)C(=O)O)cc3)nc2c(=O)[nH]1`, the call was inactive.

System in a further assay: not listed separately
As to the kind of experiment: Tanguay_ZF_120hpf_TR_legacy: (Legacy) Oregon State University Tanguay Lab 120 Hour Post-fertilization zebrafish Assay for Touch Response (AID 2283667). In short, it runs like this: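 5D WT embryos; static exposure to 120 hpf, 28C, sealed/dark; DMSO 0.64% v/v final. TR scored present/absent; dead embryos excluded. Pos ctrl 5uM trimethyltin chloride.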
For the compound `CC[C@H]1CC[C@H](NCc2cc3c(cc2OC)[C@H]2C[C@H]2C(=O)N3C)[C@H](c2ccccc2)N1`, the compound was called inactive.

For the compound `CC1(C)C(=O)N(Br)C(=O)N1Br`, the call was inactive.

Take `O=C(NS(=O)(=O)/C=C/c1ccccc1)c1ccc(F)cc1Cl`: the call was inactive.

Take `CC(C)=CCC/C(C)=C\CO`: the result was inactive.

Consider `C1=CCCC=CCCC=CCC1`, for which the compound was classed as inactive.

As to `CCOC(=O)COc1ccc2c(c1)CC(NCC(O)c1cccc(Cl)c1)CC2` (configuration not stated), the compound was classed as inactive.

In the case of `C1N2CN3CN1CN(C2)C3`, the call was inactive.

For `COc1ccc(-n2nc(C(F)F)cc2-c2ccc(S(C)=O)cc2)cc1` (configuration not stated), the AC50 was 38.2 µM (active).

`CC(=O)OC[C@H]1O[C@@](COC(C)=O)(O[C@H]2O[C@H](COC(C)=O)[C@@H](OC(C)=O)[C@H](OC(C)=O)[C@H]2OC(C)=O)[C@@H](OC(C)=O)[C@@H]1OC(C)=O`: the compound was classed as inactive.

In the case of `Cn1cnc([N+](=O)[O-])c1Sc1ncnc2nc[nH]c12`, the result was inactive.

Take `CCOC(=O)c1ccc(C2CCC(NC[C@H](O)COc3ccc(O)c(NS(C)(=O)=O)c3)CC2)cc1` (some centres not stated): the result was inactive.

In the case of `CC(C)CCCCCCCOC(=O)CCCCC(=O)OCCCCCCCC(C)C`, the compound was classed as inactive.

For `Cc1ccc(O)cc1`, the compound was classed as inactive.

`CCCCC(CC)COC(=O)c1ccc(C(=O)OCC(CC)CCCC)cc1` (configuration not stated): the compound was called inactive.

Regarding `Fc1ccccc1[C@@H](F)COC1CCC(Nc2ncnc3[nH]ncc23)CC1` (some centres not stated), the result was inactive.

For `CC(C)(O)c1coc(S(=O)(=O)NC(=O)Nc2c3c(cc4c2CCC4)CCC3)c1`, the result was inactive.

Take `CCc1cc(SCc2sc(-c3ccc(C(F)(F)F)cc3)nc2CN2CCN(c3ccc(OC)cc3)CC2)ccc1OCC(=O)O`: the result was inactive.

For `CC(C)CC(C)(O)C#CC(C)(O)CC(C)C` (configuration not stated), the outcome was inactive.

On to `CCN(C(=O)c1cc(C)cc(OC[C@H](C)Nc2ccncc2)c1)C(C)C`, for which the call was inactive.

In the case of `CCCC(=O)OCC`, the compound was called inactive.

Consider `COc1ccc2sc(C(=O)Nc3nnn[nH]3)c(OC(C)C)c2c1`, for which the compound was classed as inactive.

On to `COCCOCCOCCOC`, for which the call was inactive.

Regarding `Clc1nc(Cl)c(Cl)c(Cl)c1Cl`, the compound was called inactive.

With `COCCOc1cc2cc(C(=O)NC3CCN(C(C)C)CC3)n(CC(=O)Nc3ccc(Cl)cn3)c2cn1`, the result was inactive.

On to `CNS(=O)(=O)c1cc(C(=O)N2CCC(CCN3C4CCC3CC(n3c(C)nc5ccccc53)C4)(c3cccc(F)c3)CC2)c(Cl)cc1F` (configuration not stated), for which the call was inactive.

`CCOC(=O)CC(CC(=O)OCC)(OC(C)=O)C(=O)OCC`: the call was inactive.

For `CCCCC(CC)COC(=O)CCCCCCCCC(=O)OCC(CC)CCCC` (configuration not stated), the result was inactive.
